Measured values as given in PubChem BioAssay (NCI).
This is part of a sample that, as a whole, favours compounds with a hit. Of some 79,000 tested, about 15% had one in any assay. The source made the active and inactive calls. No stated cut-off is given here; in the data, active means growth inhibition above about 70%; inactive means the rest.

Test: NCI Yeast Anticancer Drug Screen. Data for the CLN2oe strain (AID 163);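 further: 0% = growth of vehicle-only control cultures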
Conditions: S. cerevisiae CLN2oe strain, at 11.0 µM, hits give high values
Method in brief: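 Values reflect how much compound exposure reduced yeast growth, referenced to vehicle-exposed cells. Assay organism is a strain with a defined genetic change affecting cell-cycle control.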
With `CCC/C(Cl)=N\OC(=O)Nc1cccc(C(F)(F)F)c1` the growth inhibition was 4% (inactive). With `[O-][n+]1c2ccc(O)cc2nc2ccc(Cl)cc21` the growth inhibition was 20% (inactive). For `Clc1ccccc1C1OC1c1ccccc1Cl` (stereo not given), the growth inhibition was -1% (inactive). With `c1ccc2c(c1)c1ncccc1c1nccnc21` the growth inhibition was -10% (inactive). In the case of `CC(=O)Nc1ccc2c(c1)C(=Nc1ccc(C(=O)O)cc1)c1ccccc1-2`, the growth inhibition was 3% (inactive). With `COc1ccc(OC)c2cc3ccccc3cc12` the growth inhibition was 16% (inactive). For `COc1cc(C2c3cc4c(cc3OC(NNc3ccccc3)C2C)OCO4)cc(OC)c1OC` (stereo not given), the growth inhibition was 46% (inactive). In the case of `O=C1c2cc([N+](=O)[O-])ccc2-c2cccc(F)c21`, the growth inhibition was 6% (inactive). For `CCCCCCCCCCCC(=O)N(C)C`, the growth inhibition was 2% (inactive). In the case of `CCCCCCCCCCCC1=C(O)C(=O)C=C(O)C1=O`, the growth inhibition was 63% (inactive). In the case of `Cc1ccc(CSC(N)=Nc2ccccc2)cc1C`, the growth inhibition was -1% (inactive). For `CCCCCCCCCCC1CCC(=O)O1` (stereo not given), the growth inhibition was 7% (inactive). In the case of `O=[N+]([O-])c1cc(CCl)ccc1CCl`, the growth inhibition was 48% (inactive). For `Nc1ccc2c(c1)C(=O)c1cccc(N)c1C2=O`, the growth inhibition was 19% (inactive). With `CCCCCCCCCCNC(=O)OCC` the growth inhibition was 4% (inactive). With `CC1=C(C)Cc2c(O)ccc(O)c2C1` the growth inhibition was -7% (inactive). For `COc1ccc2c(c1)C(=O)c1ccccc1C2`, the growth inhibition was 0% (inactive). With `CCC(=O)OCCn1c2nc(=O)[nH]c(=O)c-2nc2cc(C)c(C)cc21` the growth inhibition was -3% (inactive). For `O=C(OCCN1CCCCCC1)C(c1ccsc1)C1CCCCC1` (stereo not given), the growth inhibition was 51% (inactive). For `Oc1c(Br)cc(Br)cc1C1CCCCC1`, the growth inhibition was 27% (inactive).
